# Experimental data published in ChEMBL document CHEMBL1157539, “Thousands of chemical starting points for antimalarial lead identification” (Nature, 2010).
# Tests used:
# Assay type in all cases: functional
# Plasmodium falciparum [1] = assay: GSK_TCMDC: Inhibition of Plasmodium falciparum 3D7 in whole red blood cells, using parasite LDH activity as an index of growth. Test compounds present at 2uM
# Plasmodium falciparum [2] = assay: GSK_TCMDC: Inhibition of Plasmodium falciparum Dd2 in whole red blood cells, using parasite LDH activity as an index of growth. Test compounds present at 2uM
# HepG2 = assay: GSK_TCMDC: Percent inhibition of human HepG2 cell line. Test compounds present at 10uM.
Structure (SMILES),Inhibition (Plasmodium falciparum [1]) [%],Inhibition (Plasmodium falciparum [2]) [%],Inhibition (HepG2) [%]
Nc1nc(N)c2c3c(cnc2n1)CCCC3,95,0,61
COc1cc(F)c2ncc(Cl)c(CCN3CCC(NCc4ccc5c(n4)NC(=O)CO5)CC3)c2c1.Cl,89,19,20
COc1ccc(CNC(=N)Nc2nc(-c3ccc(OCCCn4ccnc4)cc3)cs2)cc1.Cl,100,67,15
N#Cc1cccc(Nc2nccc(NCC(O)c3ccccc3C(F)(F)F)n2)c1 (stereo not drawn),98,39,36
Cc1cccc2nc(-c3ccc(-c4cccc(CN5CCCC(N)C5)c4)s3)[nH]c12.O=C(O)C(F)(F)F (stereo not drawn),100,94,17
NC1=NC(c2ccccc2)(c2ccccc2)C(=O)N1Cc1ccccc1Br.O=CO,93,38,36
O=C(Nc1cccnc1)c1cc(-c2cccnc2)nc2ccc(Cl)cc12,97,50,45
Cn1cncc1-c1ccc2c(-c3ccsc3)cnc(N)c2c1,97,72,41
Br.CCOc1ccc(CCCON2C(=N)N=C(N)NC2(C)C)cc1,93,93,65
CCCc1ccc(NC(=O)c2ccc(CN3CCCN(Cc4cccc(O)c4)CC3)cc2)cc1.O=C(O)C(F)(F)F,100,63,51
O=C(CSc1nccn1C1CCCCC1)Nc1cc(C(F)(F)F)ccc1Cl,96,95,2
Cc1cc(-c2ccc3c(c2)CC[C@@H](N[C@@H](C)c2ccccc2)C3)cnc1N.Cl,98,7,3
O=C(Nc1ccc(OC2CCN(Cc3ccc(F)cc3)C2)c(Cl)c1)c1ccoc1.O=C(O)C(F)(F)F (stereo not drawn),90,90,13
O=C(c1cc(-c2ccccc2)n[nH]1)N1CCN(S(=O)(=O)c2ccc(Cl)s2)CC1,88,81,9
CCc1nc(N)nc(N)c1-c1ccc(C(C)C)cc1,92,0,3
Cc1cccc2nc(-c3ccc(-c4cccc(NC(=O)c5cnn6cccnc56)c4)cc3)[nH]c12,91,29,100
COc1ccc(S(=O)(=O)N2CCCC(C)C2)cc1N1CCN(C(=O)c2ccc([N+](=O)[O-])o2)CC1 (stereo not drawn),94,4,0
Cl.c1ccc(-c2cc(NCCNc3cc(-c4ccccc4)nc4ccccc34)c3ccccc3n2)cc1,99,11,0
CS(=O)(=O)c1ccc(CNCc2ccc(-c3cccc(-c4nc5cc(C(F)(F)F)ccc5[nH]4)c3)cc2)cc1.O=C(O)C(F)(F)F,100,100,54
O=C(/C=C/c1ccc(Cl)c(Cl)c1)N1CCC(CCCN2CCC(c3c[nH]c4ccccc34)CC2)CC1,100,45,44
OC(CNc1ccnc(Nc2ccc(Cl)cc2)n1)c1ccccc1C(F)(F)F (stereo not drawn),98,28,22

Structure (SMILES),Inhibition (Plasmodium falciparum [1]) [%],Inhibition (Plasmodium falciparum [2]) [%],Inhibition (HepG2) [%]
Br.CC(CON1C(N)=NC(N)=NC1(C)C)Cc1ccc(Cl)cc1Cl (stereo not drawn),92,97,61
CCN(CC)CCN(Cc1ccc(-c2ccc(Cl)cc2)cc1)C(=O)Cn1c(CCc2cccc(F)c2F)nc(=O)c2ccccc21.O=C(O)C(O)C(O)C(=O)O,100,75,45
Cc1ccccc1C1CCN(c2ccc(C(=O)Nc3ccccc3)cn2)CC1.O=C(O)C(F)(F)F,95,94,53
COc1ccc(-c2ccc(NC(=O)c3ccc(Cl)cc3)cc2)cc1CN(C)CCO.O=C(O)C(F)(F)F,92,43,43
Cc1cccc(CN2CCC(C(=O)Nc3ccc(-c4nc5ccccc5[nH]4)cc3)CC2)n1,96,3,0
Cc1n[nH]c2cc(Nc3ccnc(Nc4ccc(CN5CCOCC5)cc4)n3)ccc12,97,5,22
COc1ccc(-c2cccc(NC(=O)c3cccc(C#N)c3)c2)cc1CN(C)CCO.O=C(O)C(F)(F)F,96,30,28
CCOC(=O)c1c(C)n(-c2ccc(Cl)cc2)c2ccc(OC(=O)C=Cc3ccccc3)cc12,99,92,3
Cl.Oc1ccccc1CNCC12CC3CC(CC(C3)C1)C2,98,99,0
COc1ccc(NC(=O)/C=C/c2ccccc2Cl)cc1OCCN1CCC(c2nc3ccccc3[nH]2)CC1.Cl,92,16,35
O=C(/C=C/c1ccc(Cl)c(Cl)c1)NCCCCCN1CCC(NC(=O)Nc2cc(Cl)ccc2Cl)CC1,99,31,99
COCCCn1c(=N)c(C(=O)NCCc2ccc(OC)cc2)cc2c(=O)n3cccc(C)c3nc21,95,33,18
COc1ccccc1CCNc1nc(C)cc(NCCC(=O)Nc2ccccc2)n1.O=C(O)C(F)(F)F,100,24,7
Cl.Nc1ccc(-c2cc(Cl)cc(Cl)c2)cc1-c1cc2ccccc2[nH]1,100,97,0
N=C(N)NC(=O)Nc1cc(Cl)c(Cl)c(Cl)c1,100,100,0
Oc1cccc(-c2nc(-c3ccccc3)c(-c3ccc4oc5ccc(-c6[nH]c(-c7cccc(O)c7)nc6-c6ccccc6)cc5c4c3)[nH]2)c1,91,35,30
CCOC(=O)c1ccc(N2CCCCC2)c(NC(=O)C(Cl)(Cl)Cl)c1,96,97,11
CCOc1cccc(C(=O)Nc2cccc(CN3CCCN(Cc4cccc(O)c4)CC3)c2)c1.O=C(O)C(F)(F)F,85,18,17
Cc1ccc(C2CCN(CCCCNC(=O)c3ccc(NC(=O)c4ccc(Cl)cc4)cc3)CC2)c(OCC(F)(F)F)c1,99,84,32
Fc1cc(Cl)ccc1Nc1ccnc2cc(-c3ccc(CN4CCCCC4)o3)ccc12,100,99,16
COc1ccc2ncc(F)c(CCN3CC[C@H](NCc4cc(C#N)c5c(c4)OCCO5)[C@H](O)C3)c2c1,96,47,51

Structure (SMILES),Inhibition (Plasmodium falciparum [1]) [%],Inhibition (Plasmodium falciparum [2]) [%],Inhibition (HepG2) [%]
Fc1cccc(CNc2ncc(-c3ccsc3)c(-c3nccs3)n2)c1,91,85,15
CCN(CCCN1CCCCC1)c1cc(C)nc(Nc2ccc(C)cc2C(F)(F)F)n1.O=C(O)C(F)(F)F,100,35,23
COc1ccc(OC)c2c1CCN(CCN1CCC(C(=O)Nc3ccc(C(=O)Nc4ccc(Cl)cc4)cc3)CC1)C2,100,100,25
Cl.N#Cc1ccc(-c2ccc(C(=O)Nc3ccc4c(c3)CCN(C3CCC3)CC4)nc2)cn1,85,15,24
c1cc(CNC2Cc3ccc(-c4cccs4)cc3C2)cc(-n2ccnc2)c1 (stereo not drawn),100,63,0
O=C(NC1CCN(c2ccnc3cc(Cl)ccc23)C1)c1cccc(F)c1.O=C(O)C(F)(F)F (stereo not drawn),95,98,30
CC(C)N1CCN(c2ccc(OCCCCN3CCN(c4cccc(Cl)c4Cl)CC3)c(C(F)(F)F)c2)CC1.Cl,100,28,64
OCCN1CCN(c2ccc(Nc3ccnc4cc5ccccc5cc34)cc2)CC1,100,100,98
CC(=O)Nc1nc(C(=O)Nc2cccc(-c3ccc(-c4nc5cccc(C)c5[nH]4)s3)c2)cs1,100,67,14
COc1c(C2CCN(CCCCNC(=O)c3ccc(-c4ccc(Cl)cc4)cn3)CC2)ccc2c1CCCC2,93,14,100
CCS(=O)(=O)Nc1ccc2c(c1)/C(=C(/Nc1ccc(CN3CCCCC3)cc1)c1ccccc1)C(=O)N2 [HESPERADIN],87,74,53
N#Cc1cccc(C(=O)N2CCOC(CCN3CCC(c4ccccc4)CC3)(c3ccc(Cl)c(Cl)c3)C2)c1 (stereo not drawn),87,49,51
NC1=NC2(CCCCC2)N(OCCCCCCc2ccccc2)C(N)=N1,100,69,73
O=C(NCc1ccccn1)C(c1cc2ccccc2o1)N1CCN(C(c2ccccc2)c2ccccc2)CC1 (stereo not drawn),95,68,17
COc1cc(C(=O)N2CCOC(CCN3CCC[C@H]3C(=O)Nc3ccccc3)(c3ccc(Cl)c(Cl)c3)C2)cc(OC)c1OC (stereo partly drawn),98,88,3
COc1ccc(CNCc2cccc(-c3ccc(-c4nc5cccc(C)c5[nH]4)s3)c2)cc1.O=C(O)C(F)(F)F,100,65,24
COc1ccc(-c2onc(C(F)(F)F)c2-c2ccc(Br)cc2)c(O)c1,99,77,7
O=C(O)C(F)(F)F.O=S(=O)(NCCN1CCCC1)c1ccc(-c2cccc(CNCc3ccsc3)c2)s1,90,43,42
Cc1ccccc1C1CCN(C2CCC(NC(=O)/C=C/c3ccc(C#N)cc3)CC2)CC1 (stereo not drawn),87,13,39
